Assay outcomes deposited in PubChem BioAssay by National Center for Advancing Translational Sciences (NCATS).
This is a sample that favours compounds with a hit; in the whole collection about 21% have one here.
ELG1 repair inh = ELG1-dependent DNA repair inhibition. Potency, µM (series often up to 46.1 µM), hits mostly inhibitors. HEK293T ELG1-luciferase reporter, luminescence, 16 h; DNA damage induced by 5-fluorouridine. 330,000 compounds, 2.3% hits. AID 504467; further: nearly all actives have a fitted effect of over 55% in size
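Cells (2,000 per well) received 5-fluorouridine plus test compound or DMSO and were incubated 16 hr at 37 °C, 5% CO2. Luciferase activity was read by luminescence 30 min after ONE-Glo addition; signal suppression marked inhibition of damage-induced ELG1 function.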
TDP1 cell CPT = growth inhibition of DT40 Tdp1-/-;hTDP1 cells with camptothecin (screen for TDP1 inhibitors); Potency, µM (highest dose often 46.2 µM), actives largely listed as inhibitors; 420,000 compounds, 12% hits; chicken DT40 Tdp1-/-;hTDP1 cells + 20 nM CPT, ATP luminescence, 48 h; further: nearly all actives have a fitted effect of over 55% in size
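Chicken DT40 Tdp1-/- cells complemented with human TDP1, 400 cells/well, exposed to compounds plus 20 nM camptothecin for at least 48 h at 37 C; viability read as ATP content by CellTiter-Glo luminescence.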
DT40 TDP1 no CPT = qHTS for Inhibitors of human tyrosyl-DNA phosphodiesterase 1 (TDP1): qHTS in cells in absence of CPT | Potency, µM (top dose mostly 46.2 µM), most hits filed as inhibitors | DT40 Tdp1-/- hTDP1 cells, no CPT, ATP luminescence, 48 h | 420,000 compounds, 15% hits | AID 686978, 2013; further: nearly all actives have a fitted effect of over 55% in size
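Stably hTDP1-transfected Tdp1-null chicken DT40 cells were treated with library compounds minus camptothecin and grown for at least 48 hr at 37 °C, after which cellular ATP was quantified by luminescence.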
Gal4-VP16 FLuc = inhibits Gal4-VP16 luciferase reporter, ROR gamma counter-screen; 310,000 compounds, 3.5% hits; AID 2546; Potency, µM (doses to about 53.6 µM), actives largely listed as inhibitors; Drosophila S2 Gal4-VP16 UAS-luciferase, luminescence, 20 h;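 further: Gal4-VP16 expression switched on by copper sulfate through the metallothionein promoter; nearly all actives have a fitted effect of over 50% in size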
RORg inh = ROR gamma (mouse) transcription inhibition | P51450 | Drosophila S2 Gal4-RORgamma UAS-luciferase reporter, 20 h | Potency, µM (titrated, usually from 53.6 µM), hits mostly inhibitors | 310,000 compounds, 5.4% hits; further: nearly all actives have a fitted effect of over 60% in size
Target sequence (P51450 whole entry, looked up, the tested form may be a part): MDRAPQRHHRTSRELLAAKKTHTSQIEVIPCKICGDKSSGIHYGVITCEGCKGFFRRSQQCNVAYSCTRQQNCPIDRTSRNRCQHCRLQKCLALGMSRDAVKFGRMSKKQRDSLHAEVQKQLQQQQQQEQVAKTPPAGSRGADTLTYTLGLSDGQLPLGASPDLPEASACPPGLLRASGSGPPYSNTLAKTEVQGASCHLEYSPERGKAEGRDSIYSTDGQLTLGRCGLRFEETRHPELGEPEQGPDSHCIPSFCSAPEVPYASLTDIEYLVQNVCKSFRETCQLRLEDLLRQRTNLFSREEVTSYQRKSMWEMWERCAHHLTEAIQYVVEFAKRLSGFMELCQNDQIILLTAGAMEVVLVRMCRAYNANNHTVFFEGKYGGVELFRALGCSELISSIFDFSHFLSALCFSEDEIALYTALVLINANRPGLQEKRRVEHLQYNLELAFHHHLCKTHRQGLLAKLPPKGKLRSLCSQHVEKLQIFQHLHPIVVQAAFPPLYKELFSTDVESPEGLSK
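Schneider cells (Drosophila), stable Gal4 DBD–ROR gamma + UAS-luc; 1 hr cmpd preincubation; Cu2+ induction 700 uM final; 20 hr ambient; luminescence.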
IL-1B inflam inh = inflammasome signaling inhibition, IL-1 beta readout | activity change, % at 57.5 µM | 360,000 compounds, 4.7% hits | THP-1 LPS/ATP IL-1B secretion, AlphaLISA, 16 h; active compounds read low; in the data active means activity change below about -50%; inconclusive means mostly about -30% to -49%
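THP-1 cells pretreated 1 hr with compounds (up to 57.5 uM final), then stimulated with LPS (250 ng/mL final) plus ATP (1.25 mM final); secreted IL-1B measured by AlphaLISA after 16 hr, decreased signal indicating inhibition.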
Numbers stand for hits; 0 = inactive; ? = inconclusive; - = not tested or not shown; [ ] = another dose, or the depositor's remark. Unless noted, the call rests on the fitted dose curve; in most records, active means well fitted curve in the direction sought with a large enough effect; inconclusive means small, poorly fitted or top-dose-only effect, or another doubt; inactive means no such curve, though single readings can be large; an effect the other way counts as inactive or inconclusive.

SMILES	ELG1 repair inh	TDP1 cell CPT	DT40 TDP1 no CPT	Gal4-VP16 FLuc	RORg inh	IL-1B inflam inh
Nc1ccc2c(Cl)cc(Cl)cc2c1	-	0	0	-	-	0
COc1ccccc1CNCc1ccc(OC)c2ccccc12	-	?	16.4µM	-	-	-81.9
Cc1ccc(Sc2cc(C(=O)NCCN(C)C)c3ccccc3n2)cc1	0	?	?	0	0	0
Cc1c(Cl)cccc1NC(=O)CSc1nnc(C)n1-c1ccccc1	?	?	?	0	0	0
Clc1ccc(N(CC2CO2)CC2CO2)cc1 (stereo unspecified)	-	0.461µM	0.651µM	-	-	0
O=C(NCc1cccs1)c1ccc2sc(C3=C[C@@H](O)[C@@H](O)[C@@H](CO)O3)nc2c1	-	0	0	-	-	0
O=C1[C@H]2[C@H]3[C@H](O)[C@H](O)C/C(=N/OCc4ccccc4)[C@H]3CC[C@@H]2C(=O)N1c1cccc(Oc2ccccc2)c1	-	-	-	0[10 µM]	0[10 µM]	-
COc1cccc(/C=N/NC(=O)CSc2nnc(C)n2-c2ccccc2)c1O	0	?	?	20µM	7.1µM	0
CCNc1ncc2ncc(=O)n(Cc3cccs3)c2n1	-	?	?	0	0	-
CC1CN(c2ncnc3c2oc2ccccc23)CC(C)O1 (stereo unspecified)	0	?	21µM	0	0	0
Cc1ccccc1Cn1nnc2c(=O)[nH]c(C3CCN(C(=O)c4ccccc4Cl)CC3)nc21	-	16µM	26µM	-	-	-
Cn1c2c(c(=O)n(C)c1=O)C(c1ccccc1[N+](=O)[O-])CC(=O)N2 (stereo unspecified)	-	0	?	-	-	-
COc1ccccc1NC(=O)c1ccc2c(c1)CCN2S(C)(=O)=O	0	0	0	0	0[1.91 µM]	0
CC(C)(C)OC(=O)N1CCC(NC(=O)c2[nH]c(C(F)(F)F)nc2-c2ccccc2)CC1	-	0	?	-	-	0
O=C(Nc1nc2n(n1)C(c1ccc(F)cc1)C=C(c1ccc(Cl)cc1)N2)c1ccc([N+](=O)[O-])cc1 (stereo unspecified)	-	5.8µM	5.2µM	-	-	-
CC(=O)C1=C(C)NC(SCC(=O)c2ccc(Cl)c(Cl)c2)=C(C#N)C1c1ccco1 (stereo unspecified)	?	?	?	0	?	-57
O=C(Nc1ccc2ccccc2c1)c1cccc([N+](=O)[O-])c1	?	0	?	0	0	0
O=C1NC(Cc2ccccc2)c2nc3ccccc3c(=O)n2-c2cc3ccccc3cc21 (stereo unspecified)	-	13µM	13µM	-	-	0
Cc1c(C(=O)NN)[nH]c2ccc([N+](=O)[O-])cc12	0	0	0	?	11µM	0
Cc1cccc(N2CCN(C(=O)CSc3nc4ccccc4nc3N3CC(C)OC(C)C3)CC2)c1C (stereo unspecified)	0	2.1µM	4.1µM	0	0	0
COc1cccc(CNC2CCCCCCC2)c1OC	0	0	0	0	0	0
CCn1cc(C(=O)NCCc2ccccc2)c(=O)c2cc(F)c(N3CCN(C)CC3)cc21	?	?	?	-	0[0.365 µM]	0
O=C1CN(C(=O)COC(=O)[C@@H]2CCCN2S(=O)(=O)c2ccc(Cl)cc2)c2ccccc2N1	0	0	0	-	-	0
CC(C)n1c(=O)c2ccccc2n1S(C)(=O)=O	-	0	0	-	-	0
CC(C)C(=O)NC(NC(=S)Nc1cccc2cccnc12)C(Cl)(Cl)Cl (stereo unspecified)	0	8.2µM	16µM	0	0	0
SMILES	ELG1 repair inh	TDP1 cell CPT	DT40 TDP1 no CPT	Gal4-VP16 FLuc	RORg inh	IL-1B inflam inh
Cc1ccccc1OCCC(=O)OCC(=O)N1CCN(S(=O)(=O)c2ccc(Cl)cc2)CC1	0	0	0	-	-	0
COc1cc(/C=C/c2cc[n+](C)cc2)ccc1OCC(=O)Nc1ccc(Cl)c(Cl)c1	0	?	?	0	0	-89
CCCCOc1ccc(CC(=O)NOC)cc1	-	0	0	-	-	-
Cc1c(C(=O)N2CCCC2)sc2ncnc(NCCCN3CCOCC3)c12	-	0	0	-	-	-
COc1ccc2cc3cc(C(=O)NCCN4CCN(c5ccccc5F)CC4)oc3nc2c1	?	?	16µM	0	?	0
Cc1ccc2c(c1)C1CN(C)CCC1N2C(=O)COc1ccccc1F (stereo unspecified)	0	0	0	0	0	0
COc1cc(NC(=O)COc2ccc(-n3cnnn3)cc2)cc(OC)c1OC	?	23µM	?	-	-	0
CCOc1cc(C2C(C#N)=C(N)Oc3n[nH]c(CC)c32)ccc1OCCN1CCOCC1 (stereo unspecified)	0	0	0	0	0	-61.0
Cc1ccc(Cl)cc1N(CC(=O)NC1CCCC1)C(=O)c1csnn1	0	0	0	0	0	0
CCCCn1c(N)c(N(CCC(C)C)C(=O)c2c(CC)noc2C)c(=O)[nH]c1=O	-	0	0	-	-	0
CCOC(=O)N1CCN(C(=O)C2CCN(C(=O)c3cc4sccc4n3CC)CC2)CC1	?	0	?	0	?	0
C/C(=N\NC(=O)c1ccccc1OCCOc1ccccc1)c1ccccc1F	18µM	?	16µM	-	-	-65
O=C1NC(=O)[C@@]2(CCOc3ccc(F)cc32)N1	-	0	0	0	0	-
O=C(c1nn2c(C(F)(F)F)cc(-c3cccs3)nc2c1Br)N1CCCc2ccccc21	?	9.2µM	8.2µM	0	0[10 µM]	0
Cc1cc(NC(=O)c2cccc3c2C(=O)N(C2CCCCC2)C3)ccc1Br	0	0	0	?	0	0
O=C(O)CC/C=C\C[C@@H]1CO[C@H](c2ccccc2Cl)O[C@@H]1c1ccccc1O	-	0	0	0	0	-
CCn1c(C)c(C)c2cc(C(=O)Nc3cccc(Cl)c3)ccc21	0	?	18µM	0	0	?
Cc1cc(C)cc(NC(=O)C2CCCN2S(=O)(=O)c2ccc3c(c2)C(C)(C)C(=O)N3C)c1 (stereo unspecified)	0	16µM	?	0	?	0
CCCCCC(=O)NC(NC(=S)Nc1ccc(S(N)(=O)=O)cc1)C(Cl)(Cl)Cl (stereo unspecified)	0	0	0	0	0	0
COC(=O)COc1ccc2c(-c3ccc(OC)cc3)cc(=O)oc2c1	0	0.41µM	0	0	0	0
Cc1ccc(NC(=O)CSCC(=O)N=c2sccn2C)cc1	?	0	?	-	-	0
CCc1ccc(Sc2cc(C(=O)NCCCN3CCC(C)CC3)c3ccccc3n2)cc1	-	16µM	16µM	-	-	-
Cc1nnc(N2CCN(c3cccc(Cl)c3)CC2)c2c1nnn2Cc1ccc(F)cc1	-	0	?	-	-	-
COc1ccc(OCCN2CCC(C(=O)NC(c3ccc(F)cc3)c3ccc4ccccc4n3)CC2)cc1 (stereo unspecified)	-	29µM	18µM	-	-	-50
